Laboratory results reported in the supplement of paper PMC10720658.
± gives the standard deviation of the averaged measurements.

Tested on: AEK1 (Tb927.3.2440)
Experiment: percent reduction in TR-FRET probe signal relative to DMSO control; higher = stronger displacement of ATP-site probe (binding)
Settings: 1 µM; incubation time 1 h

Structure (SMILES)	percent reduction in TR-FRET probe signal [%]
CCN(CCO)CCCOc1ccc2c(Nc3cc(CC(=O)Nc4cccc(F)c4)n[nH]3)ncnc2c1 [Barasertib (AZD1152-HQPA)]	-5.79 ± 4.7
O=C(Nc1ccc(OC(F)(F)F)cc1)c1sccc1NCc1ccnc2ccccc12	-8.08 ± 5.7
CS(=O)(=O)CCNCc1ccc(-c2ccc3ncnc(Nc4ccc(OCc5cccc(F)c5)c(Cl)c4)c3c2)o1 [Lapatinib]	6.42 ± 9.8
CNC(=O)c1cc(Oc2ccc3nc(N[C@@H]4CCCC[C@H]4O)sc3c2)ccn1	-6.41 ± 1.1
COc1cc(-c2cc(-c3ccc(N4CCNCC4)cc3)cnc2C)cc(OC)c1OC	-4.94 ± 0.48
Cc1ccc(F)c(NC(=O)Nc2ccc(-c3cccc4[nH]nc(N)c34)cc2)c1 [Linifanib (ABT-869)]	1.08 ± 12
Cc1cc(Nc2nc(N[C@@H](C)c3ncc(F)cn3)ncc2Cl)n[nH]1	56.5 ± 16
CO[C@@H](C)Cn1c(=O)n(C)c2cnc3ccc(-c4cncc(C(C)(C)O)c4)cc3c21	3.02 ± 4.9
Cc1cc(Nc2cc(CN3CCOCC3)c3nc(C)c(Cc4ccc(Cl)cc4F)n3n2)n[nH]1	49 ± 10
COc1cc2nccc(Oc3ccc(NC(=O)Nc4cc(C)on4)c(Cl)c3)c2cc1OC [Tivozanib (AV-951)]	-2.48 ± 4.1
CNC(=O)c1ccc(C)c(-n2c(C)cc(OCc3ccc(F)cc3F)c(Br)c2=O)c1	-1.42 ± 7.4
C=CC(=O)Nc1cccc(Oc2nc(Nc3ccc(N4CCN(C)CC4)cc3)ncc2Cl)c1	1.06 ± 9.5
CN(C)C/C=C/C(=O)Nc1cc2c(Nc3ccc(F)c(Cl)c3)ncnc2cc1O[C@H]1CCOC1 [Afatinib (BIBW2992)]	15.6 ± 31
CCn1c(-c2nonc2N)nc2c(C#CC(C)(C)O)ncc(OC[C@H]3CCCNC3)c21	8.8 ± 4.9
Cc1[nH]c(/C=C2\C(=O)Nc3ccccc32)c(C)c1CCC(=O)O [TSU-68 (SU6668, Orantinib)]	1.55 ± 4
CC(C)N(CCC(=O)c1ccc2ccccc2c1)Cc1ccccc1.Cl	1.95 ± 3.1
CNC(=O)c1c(F)cccc1Nc1nc(Nc2cc3c(cc2OC)CCN3C(=O)CN(C)C)nc2[nH]ccc12	-0.577 ± 11
O=c1cc(-c2cccc3c2Sc2ccccc2S3)oc(N2CCOCC2)c1	-8.85 ± 7.2
CN1CCN(c2ccc(-c3ccncc3-c3cc(F)c(O)c(F)c3)cc2)CC1	1.75 ± 5.2

Structure (SMILES)	percent reduction in TR-FRET probe signal [%]
CNC(=O)c1cc(Oc2ccc(NC(=O)Nc3ccc(Cl)c(C(F)(F)F)c3)cc2)ccn1 [Sorafenib]	17.5 ± 6.7
C=CC(=O)Nc1cccc(Nc2nc(Nc3ccc(NC4CN(CCF)C4)cc3OC)ncc2C(F)(F)F)c1	-12.2 ± 9.2
O=C1Nc2ccccc2/C1=C1\Nc2ccccc2C1=O [Indirubin]	-2.5 ± 6.6
COCCOc1cnc2ccn([C@H](C)c3nnc4c(F)cc(-c5cnn(C)c5)cn34)c(=O)c2c1	5.44 ± 17
CS(=O)(=O)CCNCc1ccc(-c2ccc3ncnc(Nc4ccc(OCc5cccc(F)c5)c(Cl)c4)c3c2)o1.Cc1ccc(S(=O)(=O)O)cc1.Cc1ccc(S(=O)(=O)O)cc1	19.5 ± 21
CC(C)CCN1c2nc(Nc3cc(F)c(O)c(F)c3)ncc2N(C)C(=O)C1C (stereo not drawn)	-13.7 ± 9.2
COc1ncc(-c2ccc3nccc(-c4ccnnc4)c3c2)cc1NS(=O)(=O)c1ccc(F)cc1F	3.02 ± 16
CC(C)(C)Cn1c(N)nc2ccc(-c3[nH]c(C(C)(C)C)nc3-c3ccc(F)cc3)nc21.CS(=O)(=O)O.CS(=O)(=O)O	-14.9 ± 5.8
N#Cc1c(NC(=O)c2cccc3ccccc23)sc2c1CCCC2 [JNK Inhibitor IX]	-3.71 ± 5.5
S=C(NCc1ccc2c(c1)OCO2)N1CCN(c2ncnc3c2oc2ccccc23)CC1 [Amuvatinib (MP-470)]	3.8 ± 9.9
Clc1ccc(C2(c3ccc(-c4cn[nH]c4)cc3)CCNCC2)cc1	27.3 ± 17
CCS(=O)(=O)c1cccc(-c2cc(C(=O)NC3CCN(C)CC3)c(C)c3[nH]c4ncc(C)cc4c23)c1	79.9 ± 8.1
N[C@@H]1CCCN(c2c(/C=C3\SC(=O)NC3=O)cccc2-c2ccccc2)C1	-4.54 ± 7.8
CCN(CC)CCNC(=O)c1c(C)[nH]c(/C=C2\C(=O)Nc3ccc(F)cc32)c1C.O=C(O)C[C@H](O)C(=O)O [Sunitinib Malate]	14.7 ± 14
O=C1NC(=O)/C(=C\c2ccc(-c3ccc(F)cc3)o2)S1	-0.187 ± 4.6
CC(C)CC(=O)Nc1n[nH]c2c1CN(C(=O)C1CCN(C)CC1)C2(C)C	-0.07 ± 7.6
CS(=O)c1ccc(-c2nc(-c3ccc(F)cc3)c(-c3ccncc3)[nH]2)cc1 (stereo not drawn)	-6.83 ± 8.7
Oc1ccc(Nc2nc(-c3ccc(Cl)cc3)cs2)cc1	-4.54 ± 4.1
CCCCCCCCCCCCCCCc1cccc(O)c1C(=O)O [Anacardic Acid]	19.2 ± 19
